# Source: paper PMC4336329 (PLoS ONE, 2015)
# Among all 310,000 compounds or so, about 14,000 (4.5%) showed an effect of 50% or more. The effect is printed as a negative number. This excerpt belongs to a sample that is enriched for strong results.
# Molecular target: human ether-à-go-go-related gene (hERG) potassium channel (human, UniProt Q12809)
# Assay: primary screen, population patch clamp on CHO cells stably expressing hERG; higher = less effect of the substance
# 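Also: peak tail current of the secondary pulse compared with the same well before compound.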
# Sequence of human ether-à-go-go-related gene (hERG) potassium channel (Q12809 whole entry, looked up): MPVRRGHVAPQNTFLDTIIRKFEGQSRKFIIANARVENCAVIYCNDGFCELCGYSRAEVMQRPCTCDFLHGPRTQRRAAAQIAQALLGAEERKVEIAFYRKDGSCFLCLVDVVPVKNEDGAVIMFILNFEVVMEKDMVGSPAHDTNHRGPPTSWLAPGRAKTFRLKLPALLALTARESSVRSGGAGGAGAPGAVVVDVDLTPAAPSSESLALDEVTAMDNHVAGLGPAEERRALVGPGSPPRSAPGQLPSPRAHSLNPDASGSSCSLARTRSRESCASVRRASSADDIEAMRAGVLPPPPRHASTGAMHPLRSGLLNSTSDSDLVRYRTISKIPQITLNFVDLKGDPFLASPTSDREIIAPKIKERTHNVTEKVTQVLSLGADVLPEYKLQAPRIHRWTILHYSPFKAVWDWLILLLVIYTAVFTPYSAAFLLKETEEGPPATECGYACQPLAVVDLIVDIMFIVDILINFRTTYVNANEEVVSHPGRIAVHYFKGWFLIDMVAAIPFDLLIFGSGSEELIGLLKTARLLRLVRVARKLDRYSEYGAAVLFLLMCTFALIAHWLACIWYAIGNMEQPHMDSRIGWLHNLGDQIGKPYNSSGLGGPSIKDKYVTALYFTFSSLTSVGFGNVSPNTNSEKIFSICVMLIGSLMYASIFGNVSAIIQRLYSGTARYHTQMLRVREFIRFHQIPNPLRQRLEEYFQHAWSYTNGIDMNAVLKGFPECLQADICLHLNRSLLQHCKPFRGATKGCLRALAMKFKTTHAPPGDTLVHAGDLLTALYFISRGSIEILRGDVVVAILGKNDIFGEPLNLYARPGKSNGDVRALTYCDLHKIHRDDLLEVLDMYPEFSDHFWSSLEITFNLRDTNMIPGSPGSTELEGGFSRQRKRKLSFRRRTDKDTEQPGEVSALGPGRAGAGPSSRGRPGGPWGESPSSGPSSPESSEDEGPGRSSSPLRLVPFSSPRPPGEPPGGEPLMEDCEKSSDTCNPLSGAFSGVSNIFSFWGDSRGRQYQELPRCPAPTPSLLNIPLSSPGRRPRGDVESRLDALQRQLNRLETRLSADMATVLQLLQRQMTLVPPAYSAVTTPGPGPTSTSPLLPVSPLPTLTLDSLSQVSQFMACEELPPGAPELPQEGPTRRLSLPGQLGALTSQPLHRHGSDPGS
row,Structure (SMILES),"hERG current change (%, negative = inhibition) at 10uM"
1,COc1ccc(OCC(O)CN2CCN(CC(O)COc3ccc(OC)cc3)CC2)cc1 (centres unmarked),-47.5%
2,COc1cc(/C=N/NC(=O)c2ccoc2C)ccc1O,-3.54%
3,Cc1nonc1OCCNc1ccc([N+](=O)[O-])cc1,-40.7%
4,COc1ccc(-c2cnnc(N/N=C/c3ccc(OC)c(OC)c3)n2)cc1,-35.7%
5,C=CCNC(=O)NC(=O)CSc1nc2cc([N+](=O)[O-])ccc2n1-c1cccc(C(F)(F)F)c1,20.8%
6,Cc1c(C(=O)NC(C)c2ccc(-n3ccnc3)cc2)cccc1[N+](=O)[O-] (centres unmarked),-74.1%
7,Nc1nnc(CSCc2ccc(Cl)cc2Cl)s1,0.235%
8,COc1ccc(Cl)cc1C(=O)CSc1nnnn1C1CCCCC1,-4.88%
9,COc1ccc(C(=O)Nc2ccnn2C2CCN(CC3CC=CCC3)CC2)cc1 (centres unmarked),-37.4%
10,c1cc(CNCCc2ccc3c(c2)OCO3)ccn1,18.3%
11,COc1ccc(C(=O)CNc2ccccc2C#N)cc1,28.1%
12,CCN(CC(=O)NCc1ccc(F)cc1)C(=O)Cc1c(F)cccc1Cl,-37.6%
13,CCC(c1nnnn1C1CCCCC1)N1CCN(C2CCCC2)CC1.Cl (centres unmarked),-3.77%
14,O=C(N/N=C/c1ccco1)C1CC1c1ccccc1 (centres unmarked),-4.18%
15,CNC(=O)CCN(Cc1ccco1)S(=O)(=O)c1ccc(OC)c(OC)c1,14.1%
16,Cc1ccccc1-c1nc2cc(NC(=O)C3CC3)ccc2o1,7.97%
17,CC1Cc2ccccc2N1C(=O)CSc1nnc2c(n1)[nH]c1ccc(F)cc12 (centres unmarked),12.6%
18,CCN(Cc1ccccc1)S(=O)(=O)c1cc(C(=O)NCCCN(C)C)ccc1OC,-50.3%
19,CCOC(=O)C1CCN(CCCSc2ccc(C)cc2)CC1.Cl,-71%
20,CC1(C)CC(=O)C2=C(C1)NC(=O)NC2c1ccccc1 (centres unmarked),21.7%
21,Cc1ccccc1CN1C[C@@H]2C[C@@H](c3ccc4nsnc4c3)N3CCC[C@@]23C1=O,-18.1%
22,N/C(=N\O)c1ccccc1-n1cccc1,25.7%

row,Structure (SMILES),"hERG current change (%, negative = inhibition) at 10uM"
1,COc1ccc(S(=O)(=O)N2CCC(C(=O)Nc3ccccc3N3CCCCC3)CC2)cc1OC,3.04%
2,O=C(OCc1cccc([N+](=O)[O-])c1)c1ccc2ccccc2n1,7.33%
3,CCC(C)(C)n1nnnc1C(c1ccc(C)cc1)N1CCCC1.Cl (centres unmarked),-11.7%
4,CCCc1ccc(OCC(O)CN2CCc3ccccc3C2)cc1.Cl (centres unmarked),-71.5%
5,CCCCNc1cc(C)nc(NCc2ccccc2)n1,-59%
6,CCN(C(=O)COC(=O)c1cc(S(=O)(=O)N2CCOCC2)c(Cl)cc1Cl)C1CCS(=O)(=O)C1 (centres unmarked),9.86%
7,O=C(Nc1ccccn1)C(F)(F)C(F)(F)C(F)(F)C(F)(F)C(=O)Nc1ccccn1,-18%
8,COC(=O)[C@@]1(Cc2ccc(F)cc2)[C@H]2c3cc(C(=O)N4CCCC4)n(Cc4ccc(C(F)(F)F)nc4)c3C[C@H]2CN1C(=O)c1ccccc1,-8.27%
9,COc1ccc(C(=O)NCc2ncccc2C)cc1OC1CCN(C(C)=O)CC1,9.32%
10,CCOc1ccc(NC(=O)c2c3c(nc4ccccc24)CCC3)cc1,8.95%
11,CC/C(=N\O)c1ccc(OC)c(OC)c1,21.1%
12,COc1ccc(C2Nc3ccccc3C(=O)N2NC(=O)c2ccccc2)cc1OC (centres unmarked),3.24%
13,COc1cc(C(=O)OCC(=O)N2CCC(Cc3ccccc3)CC2)cc(OC)c1OC,-16.9%
14,Cc1ccc(-n2ncc(C(=O)Nc3cc(Cl)ccc3Cl)c2C2CCNCC2)cc1.Cl,-62%
15,O=C(NCc1ccccc1)c1ccc(CN2CCC(Cc3ccccc3)CC2)cc1,-70.3%
16,CCCC1(CCC)C(=O)NC(=NCCc2ccc(OC)c(OC)c2)NC1=O,13.4%
17,CC(C(=O)N1CCN(Cc2ccccc2)CC1)c1ccc([N+](=O)[O-])cc1 (centres unmarked),-43.7%
18,Cc1ccc(NC(=O)CC2SC(=NC3CCCCC3)NC2=O)cc1 (centres unmarked),-9.82%
19,COc1ccc(C(CCN)c2ccc3c(c2)OCO3)cc1 (centres unmarked),1.93%
20,COc1ccc(-c2csc(N(Cc3ccccc3)C(=O)COc3ccc(Cl)cc3)n2)cc1,4.31%
21,COc1cccc(-c2cccc(NC(=O)C3CCN(Cc4ccc(CO)o4)CC3)c2)c1,-32.5%
22,CCn1c(NC(=O)c2ccc(F)cc2)c2ccccc2nc1=O,-11.7%

row,Structure (SMILES),"hERG current change (%, negative = inhibition) at 10uM"
1,CCc1ccccc1NC(=O)c1ccc(NS(C)(=O)=O)cc1,-42.1%
2,COc1ccc(CN2C(=O)c3oc4ccccc4c(=O)c3C2c2ccc(O)c(OC)c2)cc1 (centres unmarked),4.88%
3,COc1ccc(C2c3ccc(O)cc3Oc3ncn4nc(-c5ccccn5)nc4c32)cc1 (centres unmarked),17.9%
4,C/C(NC(=O)c1cccs1)=C1\C(=O)C[C@@H]2[C@H]1C2(C)C,-19.6%
5,COc1cc(/C=N/NC(=O)CN2CCCCC2)ccc1OCc1ccccc1,-64.1%
6,CCN(CC)CCn1cnc2c1c(=O)n(CCOC(=O)c1cc(OC)c(OC)c(OC)c1)c(=O)n2C.Cl,-60.3%
7,O=C(NCc1ccccc1)C(=O)NCC1OCCN1C(=O)c1cccs1 (centres unmarked),-65.3%
8,O=C(O)C(=O)O.O=C(c1ccncc1)N1CCN(C2CCCCC2)CC1,-23.4%
9,COc1ccc(Cl)cc1N/C(N)=N/c1nc(C)cc(=O)[nH]1,20%
10,CCOC(=O)C1CCN(C(C)C(=O)c2c(C)[nH]c3cc(C)ccc23)CC1 (centres unmarked),-76.7%
11,N=c1c2c3c(sc2ncn1CCCO)CCCC3,-19.5%
12,COc1ccc(C(C)=O)c2c1OCCO2,-3.35%
13,CC(=O)NC(Cc1ccc(F)c(F)c1)C(=O)NC1CCN(C(=O)c2ccc(Cl)cc2)CC1 (centres unmarked),-56.9%
14,CCN(CC)c1ccc(CNc2ccc(Br)cn2)cc1,13.1%
15,CN(C)c1ccc(NC(=O)N2CCOCC2)cc1,-3.34%
16,CCOc1cccc(CN2CCC(n3nccc3NC(=O)C3CCCC3)CC2)c1,-55.3%
17,CC(NC(=O)c1cc2ccccc2o1)c1cccs1 (centres unmarked),-15.6%
18,CCC(NC(=S)NCc1ccc(F)cc1)c1ccc(C)cc1 (centres unmarked),13.7%
19,CCCn1c(SCC(=O)Nc2ccccc2N2CCCCC2)nc2c1c(=O)n(C)c(=O)n2C,-29.9%
20,Cn1c(=O)cc(OCC(=O)N2CCN(Cc3ccc4c(c3)OCO4)CC2)c2ccccc21,-33.4%
21,CCc1ccc(CN2CCC(n3nccc3NC(=O)C3CCCC3)CC2)cc1,-76.3%
22,CC(C)c1ccc(NC(=S)NCCc2c[nH]c3ccccc23)cc1,10.8%

row,Structure (SMILES),"hERG current change (%, negative = inhibition) at 10uM"
1,CC(C)(C)N=C1NN=C(c2cc3ccccc3o2)CS1,-9.99%
2,CC1CCN(C(=O)CCc2ccc(S(=O)(=O)NC(C)(C)C)cc2)CC1,-5.31%
3,CCC(NC(=O)c1ccccc1NC(=O)c1ccco1)C(=O)NNC(=O)c1ccncc1 (centres unmarked),8.86%
4,COc1cc(OC)cc(C(=O)N/N=C/c2ccc(OC)c(COc3ccc(F)cc3)c2)c1,6.62%
5,F[B-](F)(F)F.OCCC[NH+]=c1cc(-c2ccccc2)oc2ccc(Cl)cc12,-79.1%
6,CC1CCCN(c2ccc(F)cc2N)C1.Cl (centres unmarked),11.2%
7,OCCC1CN(Cc2cccc(OC3CCCC3)c2)CCN1Cc1ccsc1 (centres unmarked),-70%
8,COc1ccccc1OCC(=O)NNC(=O)C1CCN(c2ncnc3sc(C)c(C)c23)CC1,10.5%
9,O=C(CNC(=O)c1ccc(OC(F)F)cc1)NCc1ccccn1,-70.9%
10,CCOC(=O)c1cccc(NC(=O)c2ccc(F)cc2F)c1,-16.1%
11,CN1CCN(c2ccccc2NC(=O)COc2ccc(Br)cc2)CC1,-58%
12,Cc1nc2ccccc2c(=O)n1-c1ccccc1[N+](=O)[O-],17.2%
13,CCOc1cc(CNCCc2ccc(S(N)(=O)=O)cc2)ccc1OCC(=O)NC1CCCCC1.Cl,-36.3%
14,COc1ccccc1/C=C/CN1CCC(Oc2ccc(C(=O)N3CCCC3)cc2)CC1,-24.3%
15,COC(=O)c1ccc(NC(=S)NCCc2cccc(C)c2)cc1,-2.3%
16,CCn1cc(CN2CCCC(C(=O)Nc3cccc(-c4cc5ccccc5[nH]4)c3)C2)c(C)n1 (centres unmarked),-14.4%
17,COc1cc(S(=O)(=O)NCc2ccccn2)c(OC)cc1Cl,-1.73%
18,Cc1cccc(N2CCN(C(=O)CCCSc3nc4ccccc4[nH]3)CC2)c1C,-17.4%
19,Cn1c(Cc2ccccc2)nnc1SCc1nc2ccccc2c(=O)[nH]1,-1.69%
20,CC12CCC(=O)N1C(C(=O)OCC(=O)Nc1cc(S(=O)(=O)N3CCCCC3)ccc1Cl)CS2 (centres unmarked),-48.2%
